Measurements taken from PubChem BioAssay (EPA / NIEHS).
Activity calls are given as the source filed them. Rule for the calls: active = hit-call score of the fitted dose curve at least 0.9, where 1 is the maximum; inactive = score below 0.9.

Experiments:
Conditions in all cases: mRNA level, 48 h; actives raise or lower the signal
[1] = read-out: Ezrin (EZR), EZR (gene 7430); assay: LTEA_HepaRG_EZR: Life Technologies and Expression Analysis (LTEA) Assay for Ezrin (EZR) using HepaRG (AID 2283491)
Procedure, shortened: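 Read-out is EZR transcript level by qRT-PCR, normalized to three housekeeping genes and fitted bidirectionally against the DMSO control. Human HepaRG cells received test chemicals for 48 h at eight half-log concentrations up to 100 uM in 0.5% DMSO.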

[2] = read-out: Cytochrome P450 3A7 (Homo sapiens) (UniProt P24462); assay: LTEA_HepaRG_CYP3A7: Life Technologies and Expression Analysis (LTEA) Assay for CYP3A7 using HepaRG (AID 2283492)
Procedure, shortened: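 HepaRG cells plated 48 h, then dosed in serum-free induction medium for 48 h at 8 concentrations (top 100 uM, half-log steps, 0.5% DMSO). CYP3A7 mRNA by qRT-PCR, normalised to ACTB/GAPDH/POLR2A; bidirectional fit versus DMSO.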

CYP3A5 (gene 1577) = assay: LTEA_HepaRG_CYP3A5: Life Technologies and Expression Analysis (LTEA) Assay for CYP3A5 using HepaRG (AID 2283493)
Procedure, shortened: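 qRT-PCR read-out: CYP3A5 transcript in HepaRG lysates, housekeeping-normalized (ACTB/GAPDH/POLR2A), fitted bidirectionally against 0.5% DMSO baseline. Exposure 48 h, eight half-log concentrations up to 100 uM, duplicates.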

[3] = read-out: Fatty Acid-Binding Protein 1 (FABP1), FABP1 (gene 2168); assay: LTEA_HepaRG_FABP1: Life Technologies and Expression Analysis (LTEA) Assay for Fatty Acid-Binding Protein 1 (FABP1) using HepaRG (AID 2283494)
Procedure, shortened: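 qRT-PCR readout of FABP1 transcript (normalized to three housekeeping genes) after 48 h chemical exposure of HepaRG cells; eight concentrations, half-log steps, max 100 uM, 0.5% DMSO vehicle; gain or loss fitted relative to DMSO baseline.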

[4] = read-out: Cytochrome P450 4A22 (Homo sapiens) (UniProt Q5TCH4); assay: LTEA_HepaRG_CYP4A22: Life Technologies and Expression Analysis (LTEA) Assay for Cytochrome P450 4A22 (CYP4A22) using HepaRG (AID 2283495)
Procedure, shortened: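 qRT-PCR of CYP4A22 mRNA (Fluidigm TaqMan, normalized to three housekeeping genes) after 48 h chemical exposure of HepaRG cells; 8-point half-log series, top 100 uM, 0.5% DMSO vehicle. Bidirectional curve fitting vs DMSO baseline.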

[5] = read-out: Glutathione S-Transferase (GSTA2), GSTA2 (gene 2939); assay: LTEA_HepaRG_GSTA2: Life Technologies and Expression Analysis (LTEA) Assay for Glutathione S-Transferase (GSTA2) using HepaRG (AID 2283497)
Procedure, shortened: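 qRT-PCR readout of GSTA2 transcript, normalized to three housekeeping genes, fitted bidirectionally against 0.5% DMSO baseline. Differentiated HepaRG cells received compound for 48 h at 8 concentrations (top 100 uM, half-log steps).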

[6] = read-out: Glutamate-cysteine ligase catalytic (GCLC), GCLC (gene 2729); assay: LTEA_HepaRG_GCLC: Life Technologies and Expression Analysis (LTEA) Assay for Glutamate-cysteine ligase catalytic (GCLC) using HepaRG (AID 2283498)
Procedure, shortened: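 HepaRG, 48 h exposure, 8-pt half-log series from 100 uM, 0.5% DMSO vehicle; TaqMan qRT-PCR for GCLC mRNA, housekeeping-normalized; bidirectional curve fit vs DMSO baseline.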

[7] = read-out: growth arrest and DNA damage 45 (GADD45G), GADD45G (gene 10912); assay: LTEA_HepaRG_GADD45G: Life Technologies and Expression Analysis (LTEA) Assay for growth arrest and DNA damage 45 (GADD45G) using HepaRG (AID 2283499)
Procedure, shortened: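 Differentiated human HepaRG cells in serum-free induction medium were exposed for 48 h to 8 half-log concentrations up to 100 uM in 0.5% DMSO, in duplicate. GADD45G mRNA was measured by TaqMan qRT-PCR, normalised to ACTB, GAPDH and POLR2A, and fitted bidirectionally against DMSO.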

[8] = read-out: Glutathione S-transferase M3 (GSTM3), GSTM3 (gene 2947); assay: LTEA_HepaRG_GSTM3: Life Technologies and Expression Analysis (LTEA) Assay for Glutathione S-transferase M3 (GSTM3) using HepaRG (AID 2283501)
Procedure, shortened: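 Differentiated HepaRG cells in serum-free induction medium were exposed in duplicate for 48 h to 8 half-log concentrations up to 100 uM in 0.5% DMSO. GSTM3 mRNA was measured by TaqMan qRT-PCR, normalized to ACTB/GAPDH/POLR2A, and fitted bidirectionally versus DMSO.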

[9] = read-out: Heat shock 70 kDa protein 1 (HSPA1A), gene 3303; assay: LTEA_HepaRG_HSPA1A: Life Technologies and Expression Analysis (LTEA) Assay for Heat shock 70 kDa protein 1 (HSPA1A) using HepaRG (AID 2283502)
Procedure, shortened: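 HepaRG, 48 h exposure, 8-pt half-log CRC from 100 uM in 0.5% DMSO, duplicates. Readout: TaqMan qRT-PCR of HSPA1A mRNA, housekeeping-normalized (ACTB/GAPDH/POLR2A). Bidirectional fit vs 0.5% DMSO baseline.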

[10] = read-out: Hypoxia-inducible factor 1-alpha (Homo sapiens) (UniProt Q16665); assay: LTEA_HepaRG_HIF1A: Life Technologies and Expression Analysis (LTEA) Assay for Hypoxia-inducible factor 1 (HIF1A) Trancription factor using HepaRG (AID 2283503)
Procedure, shortened: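 Gain- or loss-of-signal HIF1A mRNA changes are fitted against a DMSO baseline. HepaRG cultures receive eight concentrations, highest 100 uM, for 48 h in serum-free induction medium with 0.5% DMSO.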

[11] = read-out: 3-Hydroxy-3-Methylglutaryl-CoA Synthase 2 (HMGCS2), HMGCS2 (gene 3158); assay: LTEA_HepaRG_HMGCS2: Life Technologies and Expression Analysis (LTEA) Assay for 3-Hydroxy-3-Methylglutaryl-CoA Synthase 2 (HMGCS2) using HepaRG (AID 2283504)
Procedure, shortened: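 Differentiated human HepaRG cells were exposed in duplicate for 48 h in serum-free induction medium to eight concentrations (top 100 uM, half-log steps, 0.5% DMSO). HMGCS2 mRNA was quantified by TaqMan qRT-PCR, normalised to ACTB, GAPDH and POLR2A, then fitted bidirectionally against DMSO.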

HGF (gene 3082) = assay: LTEA_HepaRG_HGF: Life Technologies and Expression Analysis (LTEA) Assay for Hepatocyte Growth Facto (HGF) using HepaRG (AID 2283505)
Procedure, shortened: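 Differentiated human HepaRG cells in serum-free induction medium were exposed in duplicate for 48 h to eight concentrations (top 100 uM, half-log steps, 0.5% DMSO). HGF mRNA was quantified by qRT-PCR, normalized to ACTB, GAPDH and POLR2A.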

[12] = read-out: Insulin Like Growth Factor 1 (IGF1), IGF1 (gene 3479); assay: LTEA_HepaRG_IGF1: Life Technologies and Expression Analysis (LTEA) Assay for Insulin Like Growth Factor 1 (IGF1) using HepaRG (AID 2283506)
Procedure, shortened: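 qRT-PCR readout of IGF1 mRNA, normalized to three housekeeping genes, after 48 h chemical exposure of HepaRG cells. Concentrations: 8-point half-log series, top 100 uM, 0.5% DMSO vehicle. Gain or loss fitted against DMSO baseline.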

[13] = read-out: Intercellular Adhesion Molecule 1 (ICAM1), ICAM1 (gene 3383); assay: LTEA_HepaRG_ICAM1: Life Technologies and Expression Analysis (LTEA) Assay for Intercellular Adhesion Molecule 1 (ICAM1) using HepaRG (AID 2283507)
Procedure, shortened: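 Differentiated HepaRG cells in serum-free induction medium were exposed in duplicate for 48 h to eight half-log concentrations up to 100 uM in 0.5% DMSO. Transcript levels were measured by qRT-PCR normalized to ACTB, GAPDH and POLR2A; bidirectional fits relative to DMSO.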

[14] = read-out: Insulin-like growth factor-binding protein 1 (IGFBP1), IGFBP1 (gene 3484); assay: LTEA_HepaRG_IGFBP1: Life Technologies and Expression Analysis (LTEA) Assay for Insulin-like growth factor-binding protein 1 (IGFBP1) using HepaRG (AID 2283508)
Procedure, shortened: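 Differentiated human HepaRG cells in serum-free induction medium were exposed in duplicate for 48 h to eight concentrations, top 100 uM with half-log dilutions, in 0.5% DMSO. Transcript levels came from qRT-PCR normalised to ACTB, GAPDH and POLR2A, fitted bidirectionally against DMSO.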

[15] = read-out: Interleukin 6 (IL6), IL6 (gene 3569); assay: LTEA_HepaRG_IL6: Life Technologies and Expression Analysis (LTEA) Assay for Interleukin 6 (IL6) using HepaRG (AID 2283509)
Procedure, shortened: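 qRT-PCR read-out of IL6 transcript, normalized to three housekeeping genes, after 48 h chemical exposure of HepaRG cells; 8-point half-log series, top 100 uM, 0.5% DMSO vehicle. Bidirectional curve fitting against DMSO baseline.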

[16] = read-out: Cytochrome P450 7A1 (Homo sapiens) (UniProt P22680); assay: LTEA_HepaRG_CYP7A1: Life Technologies and Expression Analysis (LTEA) Assay for Cytochrome P450 7A1 (CYP7A1) using HepaRG (AID 2283496)
Procedure, shortened: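 Using 0.5% DMSO as vehicle and baseline, chemicals were tested in duplicate over an 8-point range from 100 uM on HepaRG cells for 48 h; qRT-PCR signals were normalised to ACTB, GAPDH and POLR2A.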

[17] = read-out: Interleukin 6 Receptor (IL6R), IL6R (gene 3570); assay: LTEA_HepaRG_IL6R: Life Technologies and Expression Analysis (LTEA) Assay for Interleukin 6 Receptor (IL6R) using HepaRG (AID 2283510)
Procedure, shortened: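 HepaRG, 48 h exposure, 8-pt half-log series, top 100 uM, 0.5% DMSO vehicle, duplicates. Read-out: TaqMan qRT-PCR of IL6R transcript, housekeeping-gene normalized. Gain or loss fitted relative to DMSO baseline.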

Hypoxia-inducible factor 1-alpha (Homo sapiens), sequence (Q16665 whole entry, looked up): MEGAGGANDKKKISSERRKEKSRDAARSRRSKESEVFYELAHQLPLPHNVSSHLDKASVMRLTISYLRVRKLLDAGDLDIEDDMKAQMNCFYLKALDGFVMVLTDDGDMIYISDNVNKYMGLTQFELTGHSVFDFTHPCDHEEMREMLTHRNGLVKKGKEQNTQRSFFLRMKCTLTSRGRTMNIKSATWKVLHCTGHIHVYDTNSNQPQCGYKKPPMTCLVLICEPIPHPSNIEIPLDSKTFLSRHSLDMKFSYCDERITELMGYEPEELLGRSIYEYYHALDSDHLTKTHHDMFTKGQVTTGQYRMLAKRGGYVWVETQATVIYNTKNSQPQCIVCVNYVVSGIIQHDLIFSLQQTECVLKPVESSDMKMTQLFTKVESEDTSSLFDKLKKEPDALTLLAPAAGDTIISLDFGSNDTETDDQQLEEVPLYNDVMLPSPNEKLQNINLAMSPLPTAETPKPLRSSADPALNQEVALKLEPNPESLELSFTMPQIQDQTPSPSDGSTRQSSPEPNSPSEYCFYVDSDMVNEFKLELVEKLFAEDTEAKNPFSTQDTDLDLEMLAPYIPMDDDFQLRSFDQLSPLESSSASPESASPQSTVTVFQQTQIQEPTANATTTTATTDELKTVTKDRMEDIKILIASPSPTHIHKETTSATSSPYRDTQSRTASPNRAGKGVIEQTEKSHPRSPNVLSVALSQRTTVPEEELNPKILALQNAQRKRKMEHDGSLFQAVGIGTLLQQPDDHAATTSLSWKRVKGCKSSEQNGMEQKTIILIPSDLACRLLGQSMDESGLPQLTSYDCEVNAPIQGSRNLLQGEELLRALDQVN
Cytochrome P450 3A7 (Homo sapiens), sequence (P24462 whole entry, looked up): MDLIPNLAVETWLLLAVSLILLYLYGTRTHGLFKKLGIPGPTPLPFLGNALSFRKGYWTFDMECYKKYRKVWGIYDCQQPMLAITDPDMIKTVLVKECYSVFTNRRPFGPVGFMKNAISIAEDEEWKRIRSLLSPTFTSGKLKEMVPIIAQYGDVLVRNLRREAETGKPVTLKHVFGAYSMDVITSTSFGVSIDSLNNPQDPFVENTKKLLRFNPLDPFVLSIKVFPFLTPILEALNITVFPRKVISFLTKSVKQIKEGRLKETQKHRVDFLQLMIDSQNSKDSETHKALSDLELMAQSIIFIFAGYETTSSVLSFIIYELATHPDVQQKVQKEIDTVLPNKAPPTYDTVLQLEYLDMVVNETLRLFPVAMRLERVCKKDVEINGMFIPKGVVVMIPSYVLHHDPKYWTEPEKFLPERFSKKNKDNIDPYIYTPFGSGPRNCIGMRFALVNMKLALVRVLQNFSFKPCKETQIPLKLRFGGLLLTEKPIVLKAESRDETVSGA

CCCCCCCCCCCCO
outcome [1]: inactive
outcome [2]: inactive
outcome (CYP3A5 (gene 1577)): inactive
outcome [3]: inactive
outcome [4]: inactive
outcome [5]: inactive
outcome [6]: inactive
outcome [7]: inactive
outcome [8]: inactive
outcome [9]: inactive
outcome [10]: inactive
outcome [11]: inactive
outcome (HGF (gene 3082)): inactive
outcome [12]: inactive
outcome [13]: inactive
outcome [14]: inactive
outcome [15]: inactive

CCCCCc1ccc(N)cc1
outcome [1]: inactive
outcome [2]: inactive
outcome (CYP3A5 (gene 1577)): inactive
outcome [3]: inactive
outcome [4]: inactive
outcome [16]: inactive
outcome [5]: inactive
outcome [6]: inactive
outcome [7]: inactive
outcome [8]: inactive
outcome [9]: inactive
outcome [10]: inactive
outcome [11]: inactive
outcome (HGF (gene 3082)): inactive
outcome [12]: inactive
outcome [13]: inactive
outcome [14]: inactive
outcome [15]: inactive
outcome [17]: inactive

Cc1cc2c(cc1C(F)(F)F)N(C(=O)Nc1ccc(Oc3cccnc3C)nc1)CC2
outcome [1]: inactive
outcome [2]: inactive
AC50 (CYP3A5 (gene 1577)): 73.1 µM (active)
AC50 [3]: 11.6 µM (active)
AC50 [4]: 29.6 µM (active)
AC50 [16]: 46 µM (active)
AC50 [5]: 26 µM (active)
AC50 [6]: 60.7 µM (active)
outcome [7]: inactive
outcome [8]: inactive
AC50 [9]: 80.9 µM (active)
AC50 [10]: 11.3 µM (active)
AC50 [11]: 29.2 µM (active)
outcome (HGF (gene 3082)): inactive
outcome [12]: inactive
outcome [13]: inactive
outcome [14]: inactive
outcome [15]: inactive
outcome [17]: inactive
